# According to PubChem BioAssay (NCI):
# This is part of a sample that, as a whole, favours compounds with a hit. Of some 83,000 tested, about 20% had one in any assay.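 Cell lines were cultured in 96-well plates, exposed to a single compound concentration, and assessed for percent growth 48 hours later.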 A number with no mark means an inactive call. The source made the active and inactive calls. The calls were made as follows: active = growth percent below 10; inactive = the rest.
# Tested on: MDA-MB-468 breast
# Test: NCI-60 one-dose screen, 48 h (100 = growth as untreated, 0 = no growth, -100 = all killed)
# Conditions: 10 µM unless noted
row,Compound,growth
1,Nc1ccc(-c2nc3cc(Oc4ccc(Oc5ccc6[nH]c(-c7ccc(N)cc7)nc6c5)cc4)ccc3[nH]2)cc1,90.3%
2,COC(=O)C1(CC(C)=O)NC(=S)NC(=O)C1C#N (centres undefined),96%
3,O=C1Nc2ccccc2/C1=C/C(=N/c1nnc(-c2ccccc2)s1)c1ccccc1,56%
4,CCN1CCN(CC(=O)Nc2ccc(-c3cn4c(n3)sc3cc(Oc5ccnc(C(=O)NC)c5)ccc34)cc2)CC1,74.4%
5,O=C(Nc1ccc(Cl)cc1)Nc1nc2ccc([N+](=O)[O-])cc2s1,-36.7% (active)
6,Fc1ccc2nc(-c3cc(-c4ccc5c(c4)OCO5)n[nH]3)[nH]c2c1,46.7%
7,Cc1ccc(NC(=O)Nc2cccnc2)cc1NC(=O)Nc1cccnc1,71%
8,CC(C)(C)OC(=O)N1C/C(=C\c2ccccc2)C(=O)/C(=C/c2ccccc2)C1,112%
9,COc1ccc2c(c1)C(Br)=C(CCO)C2c1ccccc1 (centres undefined),-40.2% (active)
10,CN(C)C(=O)c1ccccc1-n1cnc2ccccc2c1=O,100%
11,Cc1c2cc[nH]c(=O)c2c(C)c2c1[nH]c1cc(OCCN3CCN(C)CC3)ccc12,-12.4% (active)
12,FCc1ncc(-c2ccc(C(F)(F)F)cc2)c(NC2CCCCCC2)n1,24.8% [100 µM]
13,CC(O)CCC(C)[N+](=O)[O-] (centres undefined),107%
14,CCOC(=O)c1c(Nc2ccccc2)nn2c(N)c(C#N)c(-c3ccc(Cl)cc3)nc12,76.8%
15,Cc1ccc(NC2=CC(=O)C(=O)c3ccccc32)c(C)c1,14.1%
16,Cc1ccc(S(=O)(=O)NCCCNc2nc(Nc3ccc(N4CCN(C)CC4)cc3)nc3ccsc23)cc1,12.3%
17,COc1ccccc1N1CCN(C2=C(Cl)C(=O)c3ncccc3C2=O)CC1,-55.3% (active)
18,O=C(C1CCC1)N1N=C(c2ccc(-n3ccc(C(F)(F)F)n3)cc2)CC1c1ccc[nH]1 (centres undefined),106%
19,COc1ccc(/C=C/C(=O)/C=C(/C=C/c2ccc(OC)c(OC)c2OC)OB(F)F)c(OC)c1OC,39.1%
20,CC1(O)OC(COc2ccc(Cl)cc2)COC1O (centres undefined),105%

row,Compound,growth
1,O=C(O)Cc1cc(=O)[nH]n(-c2ccccc2)c1=O,102%
2,CCCCN(CCCC)CCC(C)(O)c1cc2ccccc2c2ccccc12 (centres undefined),107%
3,C=C1C(=O)O[C@H]2[C@H]1CC/C(COC(=O)CCCc1c[nH]c3ccccc13)=C\CC[C@@]1(C)O[C@@H]21,23.1%
4,C=CCn1c(=O)c2cnc(Nc3ccc(N4CCN(C)CC4)cc3)nc2n1-c1cccc(C(C)(C)O)n1,-0.604% (active)
5,COC(=O)/C=C/c1cc(O)c2oc(-c3ccc(O)c(O)c3)c(C(=O)OC)c2c1,26.7%
6,O=C1c2ccccc2-c2nnc(-c3ccc(Br)cc3)cc21,20.3%
7,CC(C)(C)c1cc(C(=O)Nc2cc3ccccc3cc2C(=O)NCCN)cc(C(C)(C)C)c1,-87.6% (active)
8,O=c1oc2ccc(Br)cc2c(=O)n1-c1ccc(Br)cc1F,-11.7% (active)
9,ClC(Cl)c1nc(-c2cccnc2)n2nc(-c3ccccc3)cc2n1,-29.7% (active)
10,O=C1C=CC(=O)N1c1cccc(N2C(=O)C=CC2=O)c1,51.5%
11,CN(C)CC/C=C1\c2ccccc2Sc2ccc(Cl)cc21,8.92% (active)
12,NC(=O)c1c(NC(=O)c2cccc(C(F)(F)F)c2F)sc2c1CCC(=O)C2,-1.45% (active)
13,Cn1cc(-c2csc(-c3cn(C(=O)OC(C)(C)C)c4ccc(Br)cc34)n2)c2ccnc(Cl)c21,5.4% (active)
14,O=C(N/N=C/c1ccc([N+](=O)[O-])o1)c1ccc(O)cc1,12.8%
15,CSc1nc(-c2ccco2)c2c(N)[nH]nc2n1,113%
16,O=C(CN1CCOCC1)NNc1ncnc2ccccc12,55.9%
17,O=C1C=C(OCC=C(C(F)(F)F)C(F)(F)F)c2ccccc2C1=O,-51.2% (active)
18,Clc1ccc2oc3c(NCCCN4CCOCC4)c4ccccc4nc3c2c1,5.24% (active)
19,Nc1c(C(=O)Nc2cccc(Cl)c2)sc2ncc(Cl)cc12,95.3%
